Only some compounds are listed: those with a hit (about 1.9% of all), similar ones and a draw of the others.
TDP-43 yeast inh = qHTS of TDP-43 Inhibitors. TDP-43 expressing yeast growth rescue, BacTiter-Glo, 24 h. Potency, µM (doses to about 46.1 µM), most hits filed as activators. 410,000 tested, 1.8% active. AID 652104, 2013; further: nearly all actives have a fitted effect of over 50% in size
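In this qHTS, compounds that restore growth of yeast expressing TDP-43 appear as activators. Cells (OD600=0.02, galactose medium, raffinose-pregrown) are incubated with compound 24 hr at 30 deg C and growth is quantified by BacTiter-Glo.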
PTHR1 ag = qHTS for PTHR1 Agonists: Primary Screen | HEK293 GP2 PTHR1 cells, GloSensor cAMP luminescence, 1 h | AID 743266, 2014 | Potency, µM (series often up to 115 µM), usual class: activators | 410,000 tested, 0.075% active | Parathyroid hormone/parathyroid hormone-related peptide receptor (Homo sapiens), Q03431; further: nearly all actives have a fitted effect of over 55% in size
Target sequence (Q03431 whole entry, looked up): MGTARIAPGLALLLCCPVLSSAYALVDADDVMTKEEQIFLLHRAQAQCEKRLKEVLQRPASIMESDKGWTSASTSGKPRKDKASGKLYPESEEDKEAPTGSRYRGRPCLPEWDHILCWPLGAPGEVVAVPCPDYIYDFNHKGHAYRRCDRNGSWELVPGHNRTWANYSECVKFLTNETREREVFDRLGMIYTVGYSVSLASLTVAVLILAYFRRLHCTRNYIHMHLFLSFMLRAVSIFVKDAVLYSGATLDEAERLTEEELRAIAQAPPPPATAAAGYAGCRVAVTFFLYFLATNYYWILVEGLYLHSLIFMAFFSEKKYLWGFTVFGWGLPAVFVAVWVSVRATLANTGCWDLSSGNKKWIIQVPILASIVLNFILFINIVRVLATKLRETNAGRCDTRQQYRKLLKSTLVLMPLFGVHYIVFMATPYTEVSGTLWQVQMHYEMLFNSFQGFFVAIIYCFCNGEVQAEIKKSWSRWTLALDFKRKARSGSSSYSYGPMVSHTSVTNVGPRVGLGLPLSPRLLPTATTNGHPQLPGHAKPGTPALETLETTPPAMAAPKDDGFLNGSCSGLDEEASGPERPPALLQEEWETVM
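HEK-293-derived GP2 cells expressing PTHR1 and a GloSensor cAMP reporter, 3,000/well, plated overnight, given luciferin plus IBMX (each 0.5 mM as added) for 1 h at 37 °C, then compound for 1 h at 37 °C. Luminescence was read after 15 min at room temperature.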
aSyn yeast inh = qHTS of alpha-syn Inhibitors. Yeast expressing alpha-synuclein, growth rescue, BacTiter-Glo, 24 h. Potency, µM (top dose mostly 46.1 µM), actives largely listed as activators. 370,000 tested, 0.14% active; further: nearly all actives have a fitted effect of over 65% in size
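Screening used galactose-induced yeast with toxic alpha-synuclein levels, exposed to compound for 24 hr at 30 deg C. Cell growth, read with BacTiter-Glo luminescence, gave the measured signal.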
FUS yeast rescue = qHTS for Suppressors of FUS Proteinopathy: Primary screen using FUS-linked yeast assay. S. cerevisiae FUS-expressing, growth rescue, OD600, 24 h. Potency, µM (titrated, usually from 76.6 µM), usual class: activators. 390,000 tested, 0.24% active; further: nearly all actives have a fitted effect of over 55% in size
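Read-out: OD at 600 nm after 24hr at 30C, reporting rescue of FUS-induced yeast toxicity. Cells at OD 0.005 in galactose (2%) minimal medium; compounds tested in a dilution series; CP55940 titration from 92uM final as control.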
Abeta yeast res = qHTS for compounds that reverse cellular toxicity of Amyloid beta (A-beta) peptide in yeast: Primary Screen | Potency, µM (top dose mostly 46.1 µM), usual class: activators | yeast expressing A-beta42, growth rescue, OD600, 48 h; response scale: 0% DMSO, 100% iron-clioquinol control | 410,000 tested, 0.063% active | AID 1347071, 2019; further: nearly all actives have a fitted effect of over 55% in size
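Yeast A-beta toxicity model in growth medium with pinned compounds, 48 h at 30 C; growth read as absorbance at 600 nm. Normalized to FeCl3/clioquinol equimolar mix (positive) and DMSO (negative).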
LDHA inh = qHTS assay for inhibitors of human lactate dehydrogenase; AID 1347041, 2019; L-lactate dehydrogenase A chain (Homo sapiens), P00338; 480,000 tested, 0.15% active; purified LDHA, NADH/diaphorase-resazurin fluorescence; hits give low values; activity change, % (values are at about 110 or 230 µM); in the data active means activity change below about -30%; inconclusive means mostly about -25% to -30%
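Remaining NADH was detected by diaphorase (0.133 mg/mL) converting 37 µM resazurin to fluorescent resorufin, read at 0 and 20 minutes. The preceding 5-minute room-temperature reaction used 2 nM LDHA, 0.2 mM sodium pyruvate and 0.06 mM NADH at pH 7.4.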
Large screens that a line does not name were inactive. Unless noted, the call rests on the fitted dose curve; in most records, active means well fitted curve in the direction sought with a large enough effect; inconclusive means small, poorly fitted or top-dose-only effect, or another doubt; inactive means no such curve, though single readings can be large; an effect the other way counts as inactive or inconclusive.

c1ccc(OCCNc2ccn3nc(-c4ccccc4)cc3n2)cc1	none
O=C1c2ccccc2S(=O)(=O)c2cc(C(=O)N3CCN(c4ccc(Cl)cn4)CC3)ccc21	TDP-43 yeast inh 20µM
CCOc1ccccc1NC(=O)CSc1ccc(-c2ccco2)nn1	TDP-43 yeast inh inconclusive
COc1cccc(C(NC(C)=O)c2nc(-c3ccc4ccccc4c3)cs2)c1 (stereo not given)	TDP-43 yeast inh inconclusive, aSyn yeast inh inconclusive, FUS yeast rescue inconclusive
Cc1cccc(N=C2NN=C(c3ccc4c(c3)OCCO4)CS2)c1	FUS yeast rescue inconclusive
N#Cc1c(-c2ccco2)nc(SCC(=O)Nc2cccc(Cl)c2)[nH]c1=O	none
Cn1cnnc1SC/C(O)=C(\C#N)c1nc2ccccc2[nH]1	none
Cn1c(=O)c2c(nc(CN3CCc4ccccc4C3)n2Cc2cccc(Cl)c2)n(C)c1=O	TDP-43 yeast inh 20µM, FUS yeast rescue inconclusive
Cc1ccccc1NC(=S)c1nc2ccccc2[nH]1	TDP-43 yeast inh 18µM, Abeta yeast res inconclusive
COc1ccc(C(=O)Sc2ccc(C)cc2)cc1OC	TDP-43 yeast inh 11.2µM
CC(C)c1ccc(C(NC(=O)c2nn(C)c(=O)c3ccccc23)C(C)C)cc1 (stereo not given)	none (no result: TDP-43 yeast inh, PTHR1 ag, aSyn yeast inh, FUS yeast rescue, Abeta yeast res)
CN(Cc1ccc2c(c1)OCO2)C(=O)c1nn(-c2ccccc2)c(=O)c2ccccc12	LDHA inh -35 (no result: TDP-43 yeast inh, PTHR1 ag, aSyn yeast inh, FUS yeast rescue, Abeta yeast res)
CCOc1ccc(NCc2cccn2-c2nnc(N3CCC(C(=O)NCCc4ccc(OCC)c(OCC)c4)CC3)s2)cc1	FUS yeast rescue inconclusive (no result: aSyn yeast inh)
COCCCn1c(C)cc(C(=O)CN2C(=O)NC(Cc3c[nH]c4ccccc34)C2=O)c1C (stereo not given)	none (no result: TDP-43 yeast inh, PTHR1 ag, aSyn yeast inh, FUS yeast rescue, Abeta yeast res)
O=C(O)c1ccccc1-n1c2ccccc2c2ccccc21	TDP-43 yeast inh 20µM, aSyn yeast inh inconclusive
Cc1ccc(F)cc1NS(=O)(=O)c1ccc(Cl)s1	TDP-43 yeast inh 35.5µM
Nc1cc([N+](=O)[O-])ccc1Nc1ccccc1	TDP-43 yeast inh 14µM
O=c1sc(Nc2ccccc2)nc2ccsc12	TDP-43 yeast inh 17.8µM
Cc1cccc(Oc2ccc(Cl)cc2NC(=O)c2nn(C)c(=O)c3ccccc23)c1	none (no result: TDP-43 yeast inh, PTHR1 ag, aSyn yeast inh, FUS yeast rescue, Abeta yeast res)
COc1ccc(-c2oc3c(c2C#CC2(O)CCCCC2)C(OC(C)=O)CCC3)cc1 (stereo not given)	TDP-43 yeast inh 20µM, FUS yeast rescue inconclusive
CCN(CC)C(=O)c1sc2c(c1C)c(=O)n(-c1ccc(OC)cc1OC)c(=O)n2CC(=O)c1ccc(Cl)cc1	FUS yeast rescue 20µM (no result: aSyn yeast inh)
CCN1CCN(C(=O)/C=C/c2ccc(C)o2)CC1	none (no result: FUS yeast rescue)
Cc1ccc(-c2csc(NC(=O)CSc3nc(C)cs3)n2)cc1	TDP-43 yeast inh inconclusive
Cc1cc(=O)oc2cc(OCc3cccc4ccccc34)ccc12	none (no result: TDP-43 yeast inh, PTHR1 ag, aSyn yeast inh, FUS yeast rescue, Abeta yeast res)
O=C(COC(=O)c1cc(-c2ccc(F)cc2)nc2ccccc12)NCC1CCCO1 (stereo not given)	TDP-43 yeast inh 14.1µM
CCC(C(=O)c1ccc2ncccc2c1)c1ccccc1 (stereo not given)	TDP-43 yeast inh 14.1µM
COc1cc(NC(=O)[C@H]2CCCN2S(=O)(=O)c2cccc3cccnc23)cc(OC)c1OC	none
CCN1CCN(c2ccc(S(=O)(=O)N(CC)CC)cc2NC(=O)CCC2CCCC2)CC1	none (no result: TDP-43 yeast inh, PTHR1 ag, aSyn yeast inh, FUS yeast rescue, Abeta yeast res)
Fc1ccc(NC(=S)NCCc2ccccc2F)cc1	none (no result: TDP-43 yeast inh, PTHR1 ag, aSyn yeast inh, FUS yeast rescue, Abeta yeast res)
Fc1ccc([C@@H]2Nc3ccccc3[C@@H]3C=CC[C@@H]32)cc1	Abeta yeast res 12.6µM (no result: aSyn yeast inh)
COc1cc(Nc2cccc(-c3ccccc3)n2)cc(OC)c1OC	TDP-43 yeast inh 32µM
O=C(O)CCSCc1c[nH]c2ccccc12	none (no result: TDP-43 yeast inh, PTHR1 ag, aSyn yeast inh, FUS yeast rescue, Abeta yeast res)
c1ccc(-c2nnc(N3CCN(c4ccccc4)CC3)nc2-c2ccccc2)cc1	none
COCCCNC(=O)Cc1c(C)c2c(cc(C)c3c(C(C)(C)C)coc32)oc1=O	FUS yeast rescue 32µM
COc1ccccc1-c1cc2nc(NCCOc3ccccc3)ccn2n1	TDP-43 yeast inh 25.1µM
